Shown are actives, neighbours in structure and some others; about 19% of the full set was active somewhere.
KB-3-1 tox – qHTS assay for MDR1-selective chemotherapeutics: Primary screen using the parental adenocarcinoma cell KB-3-1; 400,000 compounds, 1.4% hits; Potency, µM (series often up to 46.1 µM), actives largely listed as cytotoxic; KB-3-1 viability, CellTiter-Glo ATP luminescence, 72 h; also: nearly all actives have a fitted effect of over 60% in size
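Viability of parental KB-3-1 cells, measured by CellTiter-Glo luminescence, followed a 72 h incubation at 37 °C with pinned compounds in phenol-red-free DMEM containing 10% FBS.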
KB-V1 MDR tox – qHTS assay for MDR1-selective chemotherapeutics: Primary screen using the drug-selected MDR subline cells KB-V1 | KB-V1 MDR cells viability, CellTiter-Glo, 72 h | Potency, µM (top dose mostly 46.1 µM), actives largely listed as cytotoxic | 400,000 compounds, 3.4% hits; also: nearly all actives have a fitted effect of over 60% in size
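Compound-treated KB-V1 multidrug-resistant cells, 72 h, 37 degrees C; viability by CellTiter-Glo. Fitted qHTS curves give the values.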
DT40 TDP1 CPT – qHTS for Inhibitors of human tyrosyl-DNA phosphodiesterase 1 (TDP1): qHTS in cells in presence of CPT; 420,000 compounds, 12% hits; chicken DT40 Tdp1-/-;hTDP1 cells + 20 nM CPT, ATP luminescence, 48 h; Potency, µM (series often up to 46.2 µM), inactives show at the top dose activity change, negative = growth inhibition, hits mostly inhibitors; also: nearly all actives have a fitted effect of over 55% in size
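Chicken DT40 Tdp1-/- cells complemented with human TDP1, 400 cells/well, exposed to compounds plus 20 nM camptothecin for at least 48 h at 37 C; viability read as ATP content by CellTiter-Glo luminescence.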
TDP1 cell noCPT – qHTS for Inhibitors of human tyrosyl-DNA phosphodiesterase 1 (TDP1): qHTS in cells in absence of CPT | DT40 Tdp1-/- hTDP1 cells, no CPT, ATP luminescence, 48 h | Potency, µM (top dose mostly 46.2 µM), for the others: top-dose activity change, negative = growth inhibition, hits mostly inhibitors | 420,000 compounds, 15% hits; also: nearly all actives have a fitted effect of over 55% in size
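Chicken DT40 Tdp1-/- cells complemented with human TDP1, screened without camptothecin (DMSO vehicle only), 400 cells/well. Compounds pin-transferred, cells incubated at 37 °C for at least 48 hr. Growth read as ATP-dependent luminescence (CellTiter-Glo, 30 min at RT).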
HT1080 IDH1KD tx – qHTS for induction of synthetic lethality in tumor cells producing 2HG: qHTS for the HT-1080-IDH1KD cell line. 360,000 compounds, 2% hits. HT-1080 IDH1 knockdown viability, ATP luminescence, 48 h. Potency, µM (top dose mostly 46.1 µM), inactives show at the top dose activity, negative = toxicity, hits mostly cytotoxic. AID 686971, 2013;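 also: 0% = DMSO wells and -100% = cell-free medium wells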
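After a 2 h attachment period, IDH1KD HT-1080 cells took pin-transferred compound for 48 h at 37 °C; ATP-based luminescence after 10 min room-temperature reagent incubation reported viability.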
HT1080NT lethal – qHTS for induction of synthetic lethality in tumor cells producing 2HG: qHTS for the HT-1080-NT fibrosarcoma cell line | HT-1080-NT fibrosarcoma viability, CellTiter-Glo ATP luminescence, 48 h | Potency, µM (top dose mostly 46.1 µM), without a hit: at the top dose activity, negative = less viability, actives largely listed as cytotoxic | 360,000 compounds, 1.6% hits | AID 686970, 2013;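 also: NT is the 2HG producing partner of a matched IDH1 knockdown line; 0% = DMSO-treated cells and -100% = media-only wells without cells; nearly all actives have a fitted effect of over 55% in size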
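Viability by CellTiter-Glo luminescence after 48 h compound exposure at 37C of HT-1080-NT cells (750/well, RPMI, 5% FBS). % activity scaled between DMSO wells and medium-only wells, then curve-fitted and categorized by curve class.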
Starred values were filed as active, the others as inactive; i = inactive; ? = inconclusive; · = not tested or not shown; ! = a repeat was not active; [ ] = another dose, or the depositor's remark. Calls follow the shape of the dose curve; as a rule, active = well fitted curve in the direction sought with a large enough effect; inconclusive = small, poorly fitted or top-dose-only effect, or another doubt; inactive = no such curve, though single readings can be large; an effect the other way counts as inactive or inconclusive. Unless noted, % is scaled to controls: 0 for no effect and ±100 for the full control effect; potency is read from the fitted curve at half-maximal effect.

SMILES	KB-3-1 tox	KB-V1 MDR tox	DT40 TDP1 CPT	TDP1 cell noCPT	HT1080 IDH1KD tx	HT1080NT lethal
OCCN1CCN(c2ncnc3c2c(-c2ccccc2)cn3-c2ccc(F)cc2)CC1	i	i	?	26µM*	18µM*	?
Cc1ccc(-c2noc(C3CCCN(C(=O)c4ccc(C(C)(C)C)cc4)C3)n2)o1 (stereo not given)	i	?	?	18µM*	?	?
CCOc1cc(N2CCOCC2)c(OCC)cc1NC(=O)CSc1ccccc1C(=O)O	i	i	?	-19%	-4%	-1%
O=C(Nc1cccc(-c2csc(-c3ccccc3)n2)c1)c1cccs1	i	15µM*	18µM*	16µM*	-24%	?
O=C(NCc1cccnc1)c1ccc(COc2ccc(Cl)cc2)cc1	i	i	16µM*	10µM*	?	-21%
CCn1nc(C)c2c(-c3ccccc3)cc(=O)n(C(C)C(=O)NCCc3ccccc3)c21 (stereo not given)	i	i	18µM*	?	·	·
COc1ccc(NC(=O)c2ccc3[nH]c(C)c(C)c3c2)cc1	i	i	?	-27%	0%	4%
Cc1cccc(-c2cc3nc(-c4ccccc4)cc(=O)n3[nH]2)c1	?	?	23µM*	23µM*	?	?
O=C(C1CCCN(S(=O)(=O)c2cnc[nH]2)C1)N1CCN(c2ccc(Cl)cc2)CC1 (stereo not given)	i	i	13µM*	18µM*	-2%	-5%
Cn1c2ccccc2c(=O)c2ccc(C#CC3(N)CCCCC3)cc21	?	i	-96%	13µM*	-18%	?
COC(=O)c1c(NC(=O)COC(=O)[C@@H](NS(=O)(=O)c2ccc(C)cc2)C(C)C)sc2c1CCC2	i	?	?	23µM*	-2%	-3%
CCOC(=O)c1csc(NC(=O)C2=COCCO2)n1	i	i	0%	16%	1%	0%
COc1ccccc1NC(=O)CN1CCC(c2nc3ccccc3[nH]2)CC1	i	?	?	15µM*	-8%	-10%
C=CCN(C(=O)C1=NN(C2CCS(=O)(=O)C2)C(=O)CC1)c1nc(-c2ccc([N+](=O)[O-])cc2)cs1 (stereo not given)	i	i	-2%	18µM*	-19%	-14%
CCc1ccccc1NC(=O)Cn1c(=O)n(Cc2ccc(OC)cc2)c(=O)c2oc3ccccc3c21	·	·	9.2µM*	?	·	·
Cc1oc(-c2cc(F)ccc2F)nc1CN1CCC(C(=O)N2CCOCC2)CC1	·	·	13%	16%	2%	-1%
Cc1oc2ncn(CC(C)C)c(=O)c2c1C(=O)NCCCN1CCCCC1C (stereo not given)	i	i	-13%	-4%	·	·
C(=N\N(c1ccccc1)c1ccccc1)/c1ccccn1	i	i	-13%	29µM*	-5%	0%
COc1ccc(-c2nnc(NC(=O)c3ccc(F)cc3)o2)cc1	i	i	2.9µM*	?	?	-7%
CC(=O)c1ccc(S(=O)(=O)N(C)CC(=O)N2CCCCCC2)cc1	i	i	-16%	4%	10%	10%
CC1(C(=O)NS(=O)(=O)c2ccccc2C(F)(F)F)CCN1C(=O)CCc1ccccc1 (stereo not given)	i	i	9%	7%	1%	18%
COc1ccc(N2CCN(C(=O)C3CCN(S(=O)(=O)c4cccc5nonc45)CC3)CC2)cc1	i	i	?	16µM*	·	·
COc1ccc(-c2ccc3c(N)c(C(=O)c4ccc(OC)c(OC)c4)sc3n2)cc1	i	i	9.2µM*!	9.2µM*	-1%	-7%
COc1ccc(CCNc2oc(COc3ccccc3)nc2C#N)cc1	i	16µM*	?	?	0%	1%
CCOc1cc(CNc2ccc(S(N)(=O)=O)cc2)cc(Cl)c1OC	i	i	?	?	-14%	-1%
SMILES	KB-3-1 tox	KB-V1 MDR tox	DT40 TDP1 CPT	TDP1 cell noCPT	HT1080 IDH1KD tx	HT1080NT lethal
COc1ccc(/C=N/N(Cc2ccccc2)c2ccccc2)cc1O	i	?	?	?	23µM*	15µM*
COc1ccc(NC(=O)COc2cc(O)c3c(c2)OC(C)(C)CC3=O)cc1	i	i	?	?	-3%	-1%
CC1CCN(CCCCOc2ccccc2[N+](=O)[O-])CC1	i	i	-37%	-13%	0%	1%
O=C(Cc1ccccc1[N+](=O)[O-])NCCC1=CCCCC1	i	i	-5%	?	2%	0%
N#Cc1c(N2CCCCC2)nc(N)c2c(N)nc3c(c12)CC(c1ccccc1)O3 (stereo not given)	i	?	?	11µM*	-24%	-17%
Cc1nc(Nc2ccc3c(c2)OCCO3)c2oc3ccccc3c2n1	i	?	?	21µM*	-19%	-19%
COc1ccc(C2c3ccc(O)cc3Oc3ncn(CCN4CCOCC4)c(=N)c32)cc1 (stereo not given)	i	i	?	-21%	-4%	-11%
Cc1occc1-c1nnc(SCC(N)=O)n1Cc1ccccc1	i	i	1%	2%	-4%	0%
NNC(=O)COc1ccc(C(F)(F)F)cc1	i	i	3%	-15%	8%	0%
Cc1ccn2cc(-c3cccc(NC(=O)c4cccs4)c3)nc2c1	i	?	?	21µM*	-7%	-3%
COc1ccc(C(C(=O)NC2CCCCC2)N(Cc2cccs2)C(=O)Cc2c[nH]c3ccccc23)cc1OC (stereo not given)	?	8.2µM*	13µM*	21µM*	?	?
O=C(NCC(c1ccco1)S(=O)(=O)c1cccs1)c1ccc(F)c(F)c1 (stereo not given)	i	i	13µM*	16µM*	·	·
COc1cccc(C(=O)Nc2c(C(=O)NC(C)(C)C)oc3ccccc23)c1	i	i	18µM*	?	·	·
COc1ccc(NC(=O)Nc2ccc(F)cc2)cn1	i	i	16µM*	7.3µM*	11%	7%
